Only some compounds are listed: those with a hit (about 2.3% of all), similar ones and a draw of the others.
Nrf2 ARE act: qHTS of Nrf2 Activators | AREc32 ARE-luciferase reporter (MCF7-derived line), luminescence, 24 h | actives 0.31% (n = 410,000) | Potency, µM (series often up to 46.1 µM), most hits filed as activators; further: nearly all actives have a fitted effect of over 65% in size
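Luminescent ARE reporter assay in AREc32_Fluc cells: overnight plating at 37 deg C, 24 hr compound incubation, Steady-Glo added, 30 min RT before reading.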
Nrf2 block: Nrf2 qHTS screen for inhibitors; AID 504444, 2011; actives 2.1% (n = 360,000); Potency, µM (top dose mostly 46 µM), most hits filed as inhibitors; A549 ARE-Fluc reporter, luciferase luminescence, 18-24 h; further: nearly all actives have a fitted effect of over 60% in size
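Nrf2 activity is the BugLite luminescence, read 15 min after reagent at room temperature, following CellTiter-Fluor cytotoxicity readout (30 min, 37C). Compound titrations were applied for 18-24 h to 5000 A549 ARE_Fluc cells/well in 5% FBS OPTI-MEM.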
Glioma ERSR ind: qHTS for Inducers of the Endoplasmic Reticulum Stress Response (ERSR) in Human Glioma: qHTS. U87-MG GRP78 promoter luciferase reporter, 16 h. Potency, µM, hits mostly activators. actives 0.02% (n = 420,000); further: series mostly up to about 76 µM; nearly all actives have a fitted effect of over 35% in size
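Stably transfected U87-MG human glioma cells carrying a GRP78-based luminescent sensor were seeded at 1000 cells/well, pin-dosed with compounds and incubated 16 h. Luciferase reagent was then added, and end-point luminescence was read after 10 min at room temperature.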
A549 tox-1: Nrf2 qHTS screen for inhibitors: counterscreen for cytotoxicity | A549 ARE-Fluc cells, CellTiter-Fluor viability, 18-24 h | actives 0.16% (n = 390,000) | Potency, µM (doses to about 46 µM), actives largely listed as inhibitors | AID 504648, 2011
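A549 ARE-Fluc cells in 5% FBS OPTI-MEM, 5000 cells/well, rested 2 h then exposed to compounds in concentration-response for 18-24 h at 37 °C. Viability by CellTiter-Fluor fluorescence (Ex 405/Em 525) after 30 min; luciferase luminescence (BugLite, 15 min, RT) read afterwards.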
Mito fusion yeast: qHTS Assay for Small Molecule Inhibitors of Mitochondrial Division or Activators of Mitochondrial Fusion | S. cerevisiae fusion-defective mutant growth rescue, CellTiterGlo 48 h | Potency, µM (titrated, usually from 46.1 µM), hits mostly activators | actives 0.23% (n = 320,000) | AID 485298, 2010; further: nearly all actives have a fitted effect of over 45% in size
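Luminescent cell viability in 1536-well qHTS format served as the measure of rescued growth in ts fusion-mutant S. cerevisiae cultured on non-fermentable YPEG for 48 hours at 37C.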
miR-21 act: qHTS Assay for Modulators of miRNAs and/orActivators of miR-21 | Potency, µM (series often up to 38.3 µM), hits mostly activators | AID 2288, 2010 | 340,000 tested, under 10 active | HeLa miR-21 FLuc reporter, luciferase, 48 h;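 further: miR-21 action dims this reporter so a rising signal means less miR-21 action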
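Luminescence from a firefly luciferase reporter carrying a miR-21 binding site downstream, stably expressed under a CMV promoter in HeLa cells that make miR-21 endogenously, reports miRNA modulation after 48 h compound exposure up to approximately 40uM final.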
FLuc enzyme inh: Nrf2 qHTS screen for inhibitors: Purified Fluc Biochemical Counterscreen for Hit Validation; shares compounds with Nrf2 block; purified firefly luciferase, luminescence inhibition; Potency, µM (doses to about 57.5 µM), usual class: inhibitors; actives 4% (n = 1,400); further: nearly all actives have a fitted effect of over 65% in size
Target sequence (P08659 whole entry, looked up): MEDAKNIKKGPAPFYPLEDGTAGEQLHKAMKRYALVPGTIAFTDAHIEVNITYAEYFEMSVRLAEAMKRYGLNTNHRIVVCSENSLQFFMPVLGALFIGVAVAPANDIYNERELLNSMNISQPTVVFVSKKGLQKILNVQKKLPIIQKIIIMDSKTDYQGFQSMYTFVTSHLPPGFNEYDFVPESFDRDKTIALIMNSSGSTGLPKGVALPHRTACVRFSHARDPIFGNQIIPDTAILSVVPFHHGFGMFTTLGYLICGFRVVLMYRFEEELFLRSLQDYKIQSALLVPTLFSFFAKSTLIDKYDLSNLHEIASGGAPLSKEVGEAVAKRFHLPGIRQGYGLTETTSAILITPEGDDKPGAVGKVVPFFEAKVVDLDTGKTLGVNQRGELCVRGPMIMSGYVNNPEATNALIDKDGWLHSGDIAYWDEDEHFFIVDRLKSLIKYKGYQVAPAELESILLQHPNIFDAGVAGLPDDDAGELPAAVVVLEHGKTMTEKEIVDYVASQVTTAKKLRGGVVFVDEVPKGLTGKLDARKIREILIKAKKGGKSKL
A549 tox-2: Nrf2 qHTS screen for inhibitors: A549 ARE-Fluc Cytotoxicity Counterscreen for Hit Validation | shares compounds with Nrf2 block | A549 ARE-Fluc cells, cytotoxicity counterscreen | Potency, µM (top dose mostly 46.1 µM), actives largely listed as inhibitors | actives 2% (n = 1,400) | AID 720523, 2013;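 further: cells exposed to compounds for 18 to 24 hours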
ARE-Fluc inh: Nrf2 qHTS screen for inhibitors: Nrf2 A549 ARE-Fluc Confirmation Assay for Hit Validation; shares compounds with Nrf2 block; A549 ARE-firefly luciferase reporter, luminescence; Potency, µM (top dose mostly 46.1 µM), hits mostly inhibitors; actives 74% (n = 1,400); AID 720524, 2013; further: nearly all actives have a fitted effect of over 65% in size
A number is an active result; – = inactive; ? = inconclusive; · = no result shown; [ ] = dose if it differs, or a comment. The call rests on the fitted dose curve; in most records, active means well fitted curve in the direction sought with a large enough effect; inconclusive means small, poorly fitted or top-dose-only effect, or another doubt; inactive means no such curve, though single readings can be large; an effect the other way counts as inactive or inconclusive.

SMILES	Nrf2 ARE act	Nrf2 block	Glioma ERSR ind	A549 tox-1	Mito fusion yeast	miR-21 act	FLuc enzyme inh	A549 tox-2	ARE-Fluc inh
Cc1ccnc(NC(=O)CCCOc2cc(=O)n(C)c3ccccc23)c1	–	4.1µM	?	?	–	–	–	?	5.8µM
CCC(C)NC(=O)C1CCN(C(=O)c2cc3sccc3n2Cc2ccc(Cl)cc2)CC1 (configuration not stated)	–	2.3µM	–	?	·	?	–	?	6.5µM
CC(C#N)(Nc1ccc(Cl)cc1)c1cccnc1 (configuration not stated)	–	–	–	–	–	–	·	·	·
COc1cc(OC)c(/C=C/c2cc[n+](C)c3ccccc23)c(OC)c1	·	·	–	·	·	·	–	–	3.7µM
CN(C)S(=O)(=O)Nc1cccc(NC(=O)CC23CC4CC(CC(C4)C2)C3)c1	–	–	–	–	–	–	·	·	·
N#Cc1c(-c2ccc(Cl)cc2)ccnc1N1CCOCC1	–	?	–	–	–	–	·	·	·
NC(=S)N=Nc1ccc(NN=C(N)N)cc1	–	–	–	?	–	–	·	·	·
CC(=O)C12OC(C)(C)OC1CC1C3CCC4=CC(=O)C=CC4(C)C3(F)C(O)CC12C (configuration not stated)	–	0.0082µM	–	–	·	·	–	–	0.0065µM
COc1ccc(S(=O)(=O)N(C)c2ccc(C(=O)N3CCN(C)CC3)cc2)cc1	–	–	–	–	–	–	·	·	·
O=c1c(S(=O)(=O)c2ccccc2)cn(Cc2ccc(F)cc2)c2cc(N3CCOCC3)c(F)cc12	–	–	–	–	·	–	·	·	·
Cc1ccc(C(C)(C)C)cc1S(=O)(=O)N1CCC(C(=O)N2CCN(c3ccc(O)cc3)CC2)CC1	–	9.2µM	–	–	?	·	?	–	·
COc1cc(C(N)=O)cc(Br)c1OCc1ccccc1	–	–	–	–	?	–	·	·	·
COc1ccc(N2CCN(C(=O)c3cccc(-n4c(C)nc5cccnc54)c3)CC2)cc1	–	–	–	–	·	–	·	·	·
Cc1ccccc1Cn1c(-c2cccs2)nc2ccccc21	–	?	–	–	·	–	·	·	·
CN1/C(=C/c2cccc[n+]2C)Sc2ccccc21	–	0.82µM	–	12µM	–	?	–	?	2.1µM
C[C@@H]1C[C@H]2[C@@H]3CCC4=CC(=O)C=C[C@]4(C)[C@@]3(F)[C@@H](O)C[C@]2(C)[C@@]1(O)C(=O)CO	–	0.0046µM	–	–	–	·	–	–	0.0052µM
Cc1ccccc1NC(=O)c1cccc2nc3ccccc3nc12	–	5.2µM	–	–	–	–	–	?	10µM
O=C(/C=C/c1cccs1)NC(=S)Nc1ccc(S(=O)(=O)Nc2ccccc2C(F)(F)F)cc1	–	8.2µM	–	–	–	–	–	–	–
CS(=O)(=O)NCCn1ccc2ccccc21	–	–	–	–	–	–	·	·	·
O=C(/C=C/c1ccc(S(=O)(=O)N2CCOCC2)cc1)N1CCN(c2ccccc2)CC1	–	5.8µM	–	–	–	–	–	–	?
Cc1cc2c(cc1C)C(=O)NC(C)(C)C2	–	7.3µM	–	–	–	–	–	–	–
Cc1ccccc1C(=O)N1CCc2cc(-c3nc(NC(=O)Cc4ccc5c(c4)OCO5)sc3C)ccc21	–	4.6µM	–	–	–	–	–	–	5.8µM
CC(C)n1cc(/C=C/c2cc[n+](C)cc2)c2ccccc21	–[9.22 µM]	2.3µM	–	?	–	?	–	?	6.5µM
Cc1cc(C)c(CN2CCN(C(=O)Cn3cnc4c(NCc5ccccc5)ncnc43)CC2)c(C)c1	–	3.7µM	–	–	·	·	–	?	0.65µM
CC[N+](CC)(CC)c1ccc(/C=C/c2ccc3ccccc3n2)cc1	·	·	–	·	·	·	24µM	9.2µM	2.1µM
Cc1ccsc1C(=O)N1CCN(C(=O)c2ccco2)CC1	–	–	–	–	–	·	·	·	·
Cc1nnc(NC(=O)CSc2ncnc3c2cnn3-c2ccccc2C)s1	–	?	–	–	–	–	·	·	·
CC(=O)N1N=C(c2ccccc2)OC12CCCC2	–	–	–	–	–	–	·	·	·
O=C(c1ccc(S(=O)(=O)N2CCCCCC2)cc1)N1CCCC(C(F)(F)F)C1 (configuration not stated)	–	–	–	–	–	·	·	·	·
